Among the data in PubChem BioAssay AID1117319 (Southern Research Institute, 2015) are inhibition values, retold here.

Where “and” joins values, the source holds several entries; their conditions need not be identical. Equal entries are not always repeated. The whole screen tested about 260,000 compounds, of which about 1,500 (0.58%) were called active. Roughly 5% stayed inconclusive and do not appear here. Only a sample is shown. Measured potencies and affinities stand elsewhere. Values without a mark were called inactive.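 Rule for the calls: active = inhibition above a set limit at one or more doses, reproduced on every date tested; inconclusive = results disagree between test dates, or hit never tested in dose response; inactive = the rest.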

For the assay, the target named is Virion infectivity factor (Human immunodeficiency virus type 1 group M subtype B (isolate BH10)) + Virion infectivity factor (Human immunodeficiency virus type 1 group M subtype B (isolate BRU/LAI)) + Virion infectivity factor (Human immunodeficiency virus type 1 group M subtype B (isolate PCV12)) + Virion infectivity factor (Human immunodeficiency virus type 1 group M subtype B (isolate HXB2)) + DNA dC->dU-editing enzyme APOBEC-3G (Homo sapiens) (UniProt P69720+P69721+P69722+P69723+Q9HC16). Briefly: HIV-1 Vif–A3G interaction blockers – biochemical, TR-FRET, GST-Vif 1-94, biotin-A3G peptide, dose response retest, primary screen (AID 1117319).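 Note: Vif residues 1-94 fused to GST binding biotinylated APOBEC3G peptide 110-148; 0% = full assay without inhibitor and 100% = GST in place of GST-Vif.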 Conditions: TR-FRET GST-Vif / biotin-A3G peptide binding; active compounds read high.
Consider `COc1ccc(NC(=O)CSc2ncnc3c2cnn3Cc2ccccc2)cc1OC`, for which the inhibition was 23.2%.
Consider `O=C(Nc1cccc2ccccc12)N1CCN(Cc2ccccc2)CC1`, for which the inhibition is 20.5%.
Next, `COC(=O)CSc1nnc(-c2ccccn2)n1N`: -2.48%; `CCOC(=O)N1CCN(CC(=O)Nc2ccc(OC)cc2)CC1`: -0.76%.
As for `Cc1ccc(C(CC(=O)N2CCCCC2)c2ccccc2)c(O)c1C` (stereo not drawn), the inhibition is -1.48%.
The same measure for `COc1cc(Cl)c(C)cc1NC(=O)CN1C(=O)C2CCCCC2C1=O` (stereo not drawn): -15.8%; for `O=C(NCC1CCCO1)c1ccc(CS(=O)(=O)c2ccc(Cl)cc2)o1` (stereo not drawn): 0.48%.
The same measure for `Cc1ccc(CC(=O)NNC(=O)c2cccs2)cc1C`: -2.08%.
As for `O=c1cc(CO)oc(C(Nc2ccccn2)c2ccc(C(F)(F)F)cc2)c1O` (stereo not drawn), the inhibition is 10.8%.
Regarding `COc1ccc(C(Nc2ccccn2)c2oc(CO)cc(=O)c2O)cc1` (stereo not drawn), the inhibition is 20.9%.
As for `CN(c1ccccc1)S(=O)(=O)c1ccc(C(=O)NCC2CCCO2)cc1` (stereo not drawn), the inhibition was 6.12%.
Next, `O=[n+]1c2c(n([O-])c3cc(Br)ccc31)CCCC2`: 30%; `O=[n+]1cc(-c2ccc(Br)cc2)n([O-])c2c1CCC2`: 3.02%.
The same measure for `CCOc1ccc2c(c1)n([O-])c1c([n+]2=O)CCCC1`: 23.4%; for `Cc1ccc2c(c1)n([O-])c1c([n+]2=O)CCCC1`: 1.62%; for `O=[n+]1c2c(n([O-])c3cc(F)ccc31)CCCC2`: 11.7%.
With `O=[n+]1c2c(n([O-])c3c1CCCC3)CCCC2`, the inhibition was 3.36%.
The same measure for `O=[n+]1c2c(n([O-])c3ccccc31)CCCC2`: 9.07%.
Consider `O=[n+]1c2c(n([O-])c3cc(F)c(N4CCCC4)cc31)CCC2`, for which the inhibition was 25.7%.
As for `Cc1ccc2oc3nc(C)c(C(=O)O)cc3c(=O)c2c1`, the inhibition is 3.05%.
The same measure for `CCN(CC)CCn1c(=S)[nH]c2cc(C(=O)NCCc3ccc(OC)c(OC)c3)ccc2c1=O`: -5.2%; for `S=c1[nH]nc2nnc3ccccc3n12`: -8.57%.
Next, `COCCN1C(=O)c2[nH]nc(-c3ccccc3O)c2C1c1ccc(OC)cc1` (stereo not drawn): 4.2%; `CCOC(=O)C1=C(C)N(C)C(=S)NC1c1cc(OC)ccc1OC` (stereo not drawn): 29.4%.
Next, `Cc1ccc(NC(=O)N2CCC(C(=O)Nc3ccc(C)cc3C)CC2)cc1`: -2.75%; `COC(=O)C1CCN(S(=O)(=O)c2c[nH]c(=O)[nH]c2=O)CC1`: -3.67%; `CC(C)CN(CC(C)C)S(=O)(=O)N1CCC(C(=O)N2CCc3ccccc3C2)CC1`: 10.1%.
For `O=C(CSc1ccc2nnc(-c3ccccn3)n2n1)N1CCOCC1`, the inhibition is 5.93%.
Turning to `CCOC(=O)C=Nc1c(N)n(C)c(=O)n(C)c1=O`, the inhibition was -1.01%.
On to `CCCCSc1c(C)c2cc3c(cc2[nH]c1=O)OCO3`, for which the inhibition was -11.4%.
`COc1cc(C(=O)NC(=S)NCc2ccco2)cc(OC)c1OC`: the inhibition is 5.31%.
Next, `COc1cc(C(=O)NCc2ccco2)cc(OC)c1OC`: -2.63%.
Next, `N#CC1=C(N)OC2=C(CC/C2=C\c2ccccc2)C1c1ccccc1` (stereo not drawn): 22.4%.
Next, `Cc1ccc(/C=C2\CCC3=C2OC(N)=C(C#N)C3c2ccc(C)cc2)cc1` (stereo not drawn): 20.9%.
As to `CCOC(=O)N1CCN(C(=O)CN(Cc2ccccc2)S(=O)(=O)c2ccc(OC)c(Cl)c2)CC1`, the inhibition is -0.5%.
Consider `O=C(OCc1nc2scc(-c3ccccc3)c2c(=O)[nH]1)c1cc([N+](=O)[O-])ccc1Cl`, for which the inhibition is 1.37%.
Next, `CCN(CC)CCNC(=O)Cn1nc(Cc2cccnc2)c2ccccc2c1=O`: -0.43%; `O=C(Nc1cccc2c1CCCC2)C1CCCN(S(=O)(=O)c2cccc3nonc23)C1` (stereo not drawn): 22.9% and -4.27%.
On to `N#CC1=C(Nc2ccccc2)SC=C(c2ccccc2)N=C1N1CCOCC1`, for which the inhibition was 23.5%.
The same measure for `N#CC1=C(Nc2ccccc2)SC=C(c2ccc(F)cc2)N=C1N1CCOCC1`: -6.08%; for `COc1ccc(CCNC(=O)CC(Cc2ccc(C)cc2)C(=O)O)cc1OC` (stereo not drawn): -5.29%.
Next, `CCc1ccc(C(=O)COC(=O)c2cnc(C)cn2)cc1`: 2.17%.
The same measure for `CCCN1C(=O)/C(=C/c2ccc(C)o2)SC1=Nc1ccc(OC)cc1`: 23.9%; for `COc1ccc(N=C2S/C(=C\c3ccc(C)s3)C(=O)N2CC(C)C)cc1`: -0.05%; for `Cc1cccc(Cc2ccc(Cl)nn2)c1`: 3.42%.
As to `COc1cc(CCCN2C(=O)C(=O)NC[C@@H]2c2ccccc2)cc(OC)c1OC`, the inhibition was -0.8%.
The same measure for `COc1cccc(CN2CCN(Cc3cccc4nonc34)CC2CCO)c1` (stereo not drawn): -3.03%; for `Cc1ccccc1CN1C[C@@H]2C[C@@H](c3cn[nH]c3-c3ccc(F)cc3)N3CCC[C@@]23C1=O`: 6.1%.
Next, `CN1CCN(c2nc3ccccc3nc2NS(=O)(=O)c2ccc(Br)cc2)CC1`: 4.67%; `O=S(=O)(Nc1nc2ccccc2nc1N1CCN(c2ccccc2)CC1)c1ccc(F)cc1`: 10.6%; `CC(C)CNC(=O)COCc1cc(-c2ccc3c(c2)OCO3)on1`: 5.26%.
As for `COc1ccc(Cl)cc1C(=O)OCC(=O)NC(=O)c1cccn1C`, the inhibition was -9.04%.
Next, `COc1ccc(S(=O)(=O)N2CCCC2CNC(=O)C(=O)NCc2ccccc2)cc1` (stereo not drawn): -0.59%.
The same measure for `CCC(=O)NCC(c1ccco1)N1CCN(c2ccc(OC)cc2)CC1` (stereo not drawn): 2.46%; for `CCc1ccc(C(=O)Nc2cc(C)ccc2F)s1`: -4.32%; for `c1ccc2c3c([nH]c2c1)CCNC3`: -5.47%.
The same measure for `O=C1NCCc2c1[nH]c1ccccc21`: 18.5%; for `COc1cc2[nH]c(=O)n(CCCCCC(=O)N3CCN(c4ccccn4)CC3)c(=O)c2cc1OC`: -2.43% and 26.2%.
As for `CCC(=O)N1CC2(CC(c3cccc(NC(=O)CC(c4ccccc4)c4ccccc4)c3)=NO2)C[C@H]1C(N)=O` (stereo partly drawn), the inhibition is 4.04%.
Next, `COc1ccccc1-n1c(SCC(=O)c2ccc(O)cc2O)nc2cc([N+](=O)[O-])ccc21`: 11.3%; `O=C(CSc1nc2ccccc2c(=O)n1-c1ccccc1)NCc1ccc2c(c1)OCO2`: -2.26%.
Turning to `CC(Sc1nc2cc([N+](=O)[O-])ccc2n1-c1ccc(F)cc1)C(=O)NCc1ccc2c(c1)OCO2` (stereo not drawn), the inhibition is -9.4%.
Next, `Cc1cccc(-n2c(SCC(=O)NCc3ccc4c(c3)OCO4)nc3ccccc3c2=O)c1`: 19.8%; `O=C(CN1CCN(c2ccccc2)CC1)c1c[nH]c2ccccc12`: -7.04%.
Next, `COc1cccc(/C=C2\Oc3cc(OC(=O)N4CCOCC4)ccc3C2=O)c1`: 0.99%; `O=C(CN(CCO)Cc1ccccc1)N1CCN(S(=O)(=O)c2ccccc2)CC1`: 0.45%; `C/C=C/c1ccc(OCCCn2cncn2)c(OC)c1`: -2.59%.
The same measure for `COC(=O)C1=C(C)NC(C)=C(C(=O)OC)C1c1cc2cc(C)ccc2[nH]c1=O`: -2.33%.
With `COc1ccc(C2C(C#N)=C(N)Oc3c2ccc2cccnc32)cc1OC` (stereo not drawn), the inhibition was 18.2%.
As to `Cc1ccc(C(=O)Nc2ccc3[nH]c(=O)[nH]c3c2)c(C)c1`, the inhibition is -1.2%.
Next, `C=CCn1c(SCc2nc3ccccc3[nH]2)nnc1-c1cccc(OC)c1`: 7.4%; `Cc1nc2ccc(S(=O)(=O)NCC(=O)NCCN3CCCCCC3)cc2s1`: -0.42%.
The same measure for `Cc1nc(N2CCOCC2)c2c3c(sc2n1)CCC3`: -7.05%; for `CSc1nc(N2CCOCC2)c2c3c(sc2n1)CCCC3`: 2.91%.
In the case of `C=CCN(C(=O)c1csnn1)C(C(=O)NC(C)(C)C)c1ccncc1` (stereo not drawn), the inhibition was 8.31%.
Next, `O=C(c1ccc(CNS(=O)(=O)c2ccccc2)cc1)N1CCN(c2ccccn2)CC1`: 5.22%; `Oc1[nH]c2ccccc2c1N=Nc1ccc(F)cc1`: -2.74%; `Oc1ccc2ccccc2c1N=Nc1ccc(F)cc1`: 7.15% and 5.32%.
The same measure for `CCOC(=O)CC(NC(=O)c1cccs1)c1ccc(C)cc1` (stereo not drawn): -0.96%; for `CCCCOc1ccccc1C1NC(=O)CCC1[N+](=O)[O-]` (stereo not drawn): -4.07%; for `COc1ccccc1/C=C/C=N/NC(=O)Cc1cccs1`: -10.6%.
Next, `O=C(Cc1cccs1)N/N=C/C=C/c1ccccc1`: 4.16%; `O=C(CNC(=O)c1cccs1)N/N=C/c1ccco1`: 10.8%; `O=C(N/N=C/C=C\c1ccco1)c1cccs1`: 2.49%.
As to `O=C(c1ccncc1)N1N=C(C2CC2)CC1(O)C(F)(F)F` (stereo not drawn), the inhibition was -2.38%.
For `CCOC(=O)c1c(C)oc(=O)c(CC)c1O`, the inhibition is -0.93%.
The same measure for `Cc1ccc(S(=O)(=O)N2C[C@H]3C(=O)C[C@@H](c4ccc(Cl)cc4)N(S(=O)(=O)c4ccccc4C)[C@H]3C[C@H]2c2ccccc2)cc1`: -0.22%; for `O=C(CSCc1c(Cl)cccc1Cl)NN=C1CCCC1`: 15.1%; for `CCOC(=O)C1CCCN(c2c(NCC3CCCN3CC)c(=O)c2=O)C1` (stereo not drawn): 1.77%.
Next, `CC(=O)N1Cc2ccccc2CC1C(=O)NCc1ccccc1F` (stereo not drawn): 0.3%.
The same measure for `CCCNC(=O)c1ccc2nc(-c3ccccc3)c(-c3ccccc3)nc2c1`: -1.93%; for `O=C(NC1CCCCC1)c1cc(-c2ccco2)on1`: 2.76%; for `CCc1nc2ccc(C(=O)NCCc3ccco3)cc2nc1CC`: 9.44%.
`O=C(NCCO)c1ccc(Cl)c(Cl)c1`: the inhibition is -3.78%.
Next, `O=C(O)c1ccc2nc(-c3ccco3)c(-c3ccco3)nc2c1`: -0.3%; `CCc1nc2ccc(C(=O)NCc3ccco3)cc2nc1CC`: 3.69%; `C=CCNC(=O)c1ccc2nc(-c3ccccc3)c(-c3ccccc3)nc2c1`: -4.35%.
The same measure for `CCOCCCNC(=O)c1ccc2nc(-c3ccc(OC)c(OC)c3)c(-c3ccc(OC)c(OC)c3)nc2c1`: -0.07%.

By inhibition is commonly meant the drop in the measured response relative to a control, in per cent.
